# Assay results: PubChem BioAssay (NCATS)
# Unmarked numbers belong to inactive results. Results filed as inconclusive are left out. A call without a number means that no potency is given here. The source made the active and inactive calls. Unless noted, the call rests on the fitted dose curve; in most records, active means well fitted curve in the direction sought with a large enough effect; inconclusive means small, poorly fitted or top-dose-only effect, or another doubt; inactive means no such curve, though single readings can be large; an effect the other way counts as inactive or inconclusive.
# What was measured:
# [1] = target: ATP-dependent 6-phosphofructokinase (Trypanosoma brucei brucei) (UniProt O15648); assay: qHTS Assay to Find Inhibitors of T. brucei phosphofructokinase: hit validation (AID 492961);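 further: luminescence reports ADP formed as PFK phosphorylates fructose-6-phosphate with ATP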
# Summary of the method: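 Reaction: 0.1 M triethanolamine pH 8.0, 5 mM MgCl2, F6P 0.5 mM, ATP 0.1 mM, PFK 1.25 nM, 45 min RT. Read-out: ADP-Glo luminescence. Analysis: concentration-response fits, classed by r2 and efficacy.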
# [2] = test system: CP194; assay: qHTS profiling for inhibitors of Plasmodium falciparum proliferation (AID 504749); further: nearly all actives have a fitted effect of over 60% in size; further: potency means the concentration at half of the fitted maximal effect; settings: P. falciparum in erythrocytes, SYBR Green DNA, 72 h; series mostly up to 12.8 µM
# Summary of the method: (§1)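 Parasite proliferation within erythrocytes, 72 h exposure. Endpoint: SYBR Green I fluorescence after overnight lysis at room temperature. Controls: 0.29 uM artemisinin, DMSO.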
# [3] = test system: CP203; assay: as above; settings: P. falciparum in erythrocytes, SYBR Green DNA, 72 h; series mostly up to 12.8 µM
# Summary of the method: as §1
# [4] = test system: CP286; assay: as above; settings: P. falciparum in erythrocytes, SYBR Green DNA, 72 h; series mostly up to 12.8 µM
# Summary of the method: as §1
# [5] = test system: CP291; assay: as above; settings: P. falciparum in erythrocytes, SYBR Green DNA, 72 h; series mostly up to 12.8 µM
# Summary of the method: as §1
# [6] = test system: CP335; assay: as above; settings: P. falciparum in erythrocytes, SYBR Green DNA, 72 h; series mostly up to 12.8 µM
# Summary of the method: as §1
# [7] = test system: DIV14; assay: as above; settings: P. falciparum in erythrocytes, SYBR Green DNA, 72 h; series mostly up to 12.8 µM
# Summary of the method: as §1
# [8] = test system: DIV17; assay: as above; settings: P. falciparum in erythrocytes, SYBR Green DNA, 72 h; series mostly up to 12.8 µM
# Summary of the method: as §1
# [9] = test system: GB4; assay: as above; settings: P. falciparum in erythrocytes, SYBR Green DNA, 72 h; series mostly up to 12.8 µM
# Summary of the method: as §1
# [10] = test system: P93_24; assay: as above; settings: P. falciparum in erythrocytes, SYBR Green DNA, 72 h; series mostly up to 12.8 µM
# Summary of the method: as §1
# [11] = test system: P94_40; assay: as above; settings: P. falciparum in erythrocytes, SYBR Green DNA, 72 h; series mostly up to 12.8 µM
# Summary of the method: as §1
# [12] = test system: PAD; assay: as above; settings: P. falciparum in erythrocytes, SYBR Green DNA, 72 h; series mostly up to 12.8 µM
# Summary of the method: as §1
# [13] = test system: TAB109; assay: as above; settings: P. falciparum in erythrocytes, SYBR Green DNA, 72 h; series mostly up to 12.8 µM
# Summary of the method: as §1
# [14] = S16 Schwann cell PMP22 intronic element firefly luciferase assay (AID 624032); further: nearly all actives have a fitted effect of over 30% in size; further: potency means the concentration at half of the fitted maximal effect
# Summary of the method: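 Rat S16 Schwann cells stably carrying a PMP22 intronic element-driven Fluc reporter were seeded overnight, then exposed to compounds for 24 h at 37 °C. Luminescence was normalized to PTC124 (positive control) and DMSO (0% activity).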
# [15] = qHTS Assay for Identification of Small Molecule Agonists for Hypoxia Response Element Signaling Pathway (AID 914; active means well fitted activation curve with a large enough effect in the signal ratio, with a control signal flat, not every such curve was filed as active; the % refers to the signal ratio); settings: ME-180 HRE-bla reporter, beta-lactamase ratio, CoCl2, 17 h; activation: hits give high values
# Summary of the method: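 ME-180 cells carrying an HRE-driven beta-lactamase reporter were treated with compounds in a titration series plus an EC50 level of CoCl2 for 17 h at 37 degrees Celsius; CCF4 readout as the 460nm/530nm ratio gave AC50 values.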
# [16] = target: Cytochrome P450 1A2 (Homo sapiens) (UniProt P05177); assay: p450-cyp1a2 (AID 410; calls by dose curve; further: potency means the concentration at half of the fitted maximal effect)
# Summary of the method: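 Luminescent readout of luciferin formed from Luciferin-ME by human CYP1A2; data normalized against complete inhibition by 57 uM furafylline. Enzyme 20nM, substrate 100uM at Km, 100mM KPO4 buffer, 60 min reaction at room temperature.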
# [17] = target: Cytochrome P450 2D6 (Homo sapiens) (UniProt P10635); assay: qHTS Assay for Inhibitors and Substrates of Cytochrome P450 2D6 (AID 891); further: potency means the concentration at half of the fitted maximal effect; nearly all actives have a fitted effect of over 60% in size
# Summary of the method: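 Human CYP2D6 (5 nM) with 30 uM Luciferin-ME EGE (at Km) in 100 mM KPO4, compound preincubated 10 min, then NADPH regeneration system for 60 min at room temperature. Luciferin read by luminescence; normalized to 1.43 uM quinidine.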
# [18] = target: Cytochrome P450 3A4 (Homo sapiens) (UniProt P08684); assay: qHTS Assay for Inhibitors and Substrates of Cytochrome P450 3A4 (AID 884); further: potency means the concentration at half of the fitted maximal effect; nearly all actives have a fitted effect of over 50% in size
# Summary of the method: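 20 nM human CYP3A4 with 25 uM Luciferin-PPXE (at KM) in 200 mM KPO4, preincubated 10 min with compound; NADPH regeneration started a 60 min RT reaction. Luciferin detected by luminescence, normalized to 57 uM ketoconazole as full inhibition.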
# [19] = Confirmation and Secondary Assay for Modulators of Hemoglobin Beta Chain Splicing at IVS2 705 locus (AID 930);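 further: HeLa cells stably expressing the EGFP-705 splicing reporter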
# Summary of the method: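 HeLa cells stably carrying EGFP interrupted by mutant beta-globin IVS2-705 intron (CMV-driven) were seeded at 500 cells/well, treated next day with compound for 2 days at 37C; corrected splicing restores EGFP, read as total peak GFP intensity per well.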
# [20] = target: Cytochrome P450 3A4 (Homo sapiens) (UniProt P08684); assay: qHTS Assay for Activators of Cytochrome P450 3A4 (AID 885); further: nearly all actives have a fitted effect of over 65% in size
# Summary of the method: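 20nM CYP3A4 + 25uM Luciferin-PPXE (=KM), 200mM KPO4; cpd 10 min RT; NADPH regen, 60 min RT; stop w/ detection buffer, 20 min; luminescence. Normalized to 57 uM ketoconazole.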
# Cytochrome P450 1A2 (Homo sapiens), sequence (P05177 whole entry, looked up): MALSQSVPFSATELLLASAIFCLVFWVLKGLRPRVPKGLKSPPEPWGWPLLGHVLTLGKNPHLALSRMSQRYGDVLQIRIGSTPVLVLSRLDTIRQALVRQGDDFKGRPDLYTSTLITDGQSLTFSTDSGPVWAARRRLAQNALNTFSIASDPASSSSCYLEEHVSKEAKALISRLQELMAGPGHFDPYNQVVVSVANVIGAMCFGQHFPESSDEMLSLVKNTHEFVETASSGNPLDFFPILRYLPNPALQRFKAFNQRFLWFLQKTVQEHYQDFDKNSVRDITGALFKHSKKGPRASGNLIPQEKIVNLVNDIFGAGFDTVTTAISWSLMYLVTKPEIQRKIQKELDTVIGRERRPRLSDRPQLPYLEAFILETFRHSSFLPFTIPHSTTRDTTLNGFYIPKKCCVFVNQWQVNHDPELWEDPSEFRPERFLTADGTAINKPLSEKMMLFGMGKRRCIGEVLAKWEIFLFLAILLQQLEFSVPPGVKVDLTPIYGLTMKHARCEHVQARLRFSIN
# ATP-dependent 6-phosphofructokinase (Trypanosoma brucei brucei), sequence (O15648 whole entry, looked up): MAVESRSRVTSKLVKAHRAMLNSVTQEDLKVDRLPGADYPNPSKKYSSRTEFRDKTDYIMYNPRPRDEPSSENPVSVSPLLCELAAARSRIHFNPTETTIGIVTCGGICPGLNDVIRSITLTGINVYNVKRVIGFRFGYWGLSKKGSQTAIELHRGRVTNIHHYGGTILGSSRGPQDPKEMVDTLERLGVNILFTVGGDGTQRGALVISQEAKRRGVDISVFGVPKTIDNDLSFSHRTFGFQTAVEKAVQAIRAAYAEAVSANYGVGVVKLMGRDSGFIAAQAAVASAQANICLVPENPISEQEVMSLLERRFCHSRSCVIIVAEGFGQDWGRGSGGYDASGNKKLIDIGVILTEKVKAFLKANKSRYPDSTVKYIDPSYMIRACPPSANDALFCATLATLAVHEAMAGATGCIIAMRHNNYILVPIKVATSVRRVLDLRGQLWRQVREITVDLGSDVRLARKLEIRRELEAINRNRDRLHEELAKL
# Cytochrome P450 3A4 (Homo sapiens), sequence (P08684 whole entry, looked up): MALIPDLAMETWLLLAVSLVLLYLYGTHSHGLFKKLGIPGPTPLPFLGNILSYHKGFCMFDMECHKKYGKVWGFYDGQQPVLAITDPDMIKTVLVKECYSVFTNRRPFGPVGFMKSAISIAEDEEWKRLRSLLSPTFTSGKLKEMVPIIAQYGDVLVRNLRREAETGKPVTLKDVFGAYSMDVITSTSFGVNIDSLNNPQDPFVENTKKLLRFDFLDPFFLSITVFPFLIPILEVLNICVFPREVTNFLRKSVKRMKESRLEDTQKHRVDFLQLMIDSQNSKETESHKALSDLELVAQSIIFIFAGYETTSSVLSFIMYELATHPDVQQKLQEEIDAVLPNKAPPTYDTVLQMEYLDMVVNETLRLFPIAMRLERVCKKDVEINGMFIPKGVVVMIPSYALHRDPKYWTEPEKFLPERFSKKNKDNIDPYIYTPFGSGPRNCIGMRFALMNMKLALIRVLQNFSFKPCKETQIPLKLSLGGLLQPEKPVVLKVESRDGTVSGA
# Cytochrome P450 2D6 (Homo sapiens), sequence (P10635 whole entry, looked up): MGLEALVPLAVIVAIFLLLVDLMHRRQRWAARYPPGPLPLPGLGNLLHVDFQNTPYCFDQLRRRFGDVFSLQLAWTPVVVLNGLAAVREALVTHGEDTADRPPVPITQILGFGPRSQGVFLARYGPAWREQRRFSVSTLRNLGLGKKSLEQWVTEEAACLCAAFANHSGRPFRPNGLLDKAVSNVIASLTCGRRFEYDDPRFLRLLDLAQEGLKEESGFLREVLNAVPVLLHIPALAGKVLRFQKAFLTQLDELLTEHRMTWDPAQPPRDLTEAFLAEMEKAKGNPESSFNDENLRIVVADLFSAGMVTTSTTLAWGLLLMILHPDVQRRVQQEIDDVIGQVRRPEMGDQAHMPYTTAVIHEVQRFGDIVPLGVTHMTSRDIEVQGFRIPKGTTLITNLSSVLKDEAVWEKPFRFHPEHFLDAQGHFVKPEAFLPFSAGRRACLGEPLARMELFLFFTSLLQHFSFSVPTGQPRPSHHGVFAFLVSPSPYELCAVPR
structure (smiles),measurement,setting,value
CN[C@H]1[C@H](O)[C@@H](O[C@@H]2[C@H](O)[C@@H](O[C@H]3OC(CN)=CC[C@H]3N)[C@@H](N)C[C@H]2N)OC[C@@]1(C)O,outcome,[1],inactive
same,Potency,[2],inactive
same,Potency,[3],inactive
same,Potency,[4],inactive
same,Potency,[5],inactive
same,Potency,[6],inactive
same,Potency,[7],inactive
same,Potency,[8],inactive
same,Potency,[9],inactive
same,Potency,[10],inactive
same,Potency,[11],inactive
same,Potency,[12],inactive
same,Potency,[13],inactive
CC(C)(C)NC[C@H](O)COc1cccc2c1C[C@@H](O)[C@@H](O)C2,outcome,[1],inactive
same,Potency,[14],inactive
same,Potency,[2],inactive
same,Potency,[3],inactive
same,Potency,[4],inactive
same,Potency,[5],inactive
same,Potency,[6],inactive
same,Potency,[7],inactive
same,Potency,[8],inactive
same,Potency,[9],inactive
same,Potency,[10],inactive
same,Potency,[11],inactive
same,Potency,[12],inactive
same,Potency,[13],inactive
Cc1ccc2c(c1)c1c3n2CCN[C@H]3CCC1,outcome,[1],inactive
same,Potency,[5],inactive
same,Potency,[7],6.01 µM (active)
same,Potency,[8],12 µM (active)
same,Potency,[10],inactive
CC[C@](C)(CN(C)C)OC(=O)c1ccccc1,outcome,[1],inactive
same,Potency,[2],inactive
same,Potency,[4],inactive
same,Potency,[5],inactive
same,Potency,[8],inactive
same,Potency,[11],inactive
same,Potency,[12],inactive
same,Potency,[13],inactive
Cc1ncc([N+](=O)[O-])n1C[C@H](O)CCl,activation,[15],-4.65%
same,outcome,[1],inactive
same,Potency,[2],inactive
same,Potency,[3],inactive
same,Potency,[4],inactive
same,Potency,[5],inactive
same,Potency,[6],inactive
same,Potency,[7],inactive
same,Potency,[8],inactive
same,Potency,[9],inactive
same,Potency,[10],inactive
same,Potency,[11],inactive
same,Potency,[12],inactive
CNC[C@H](O)[C@H](O)[C@H](O)[C@H](O)CO,Potency,[16],inactive
c1ccc2c3c([nH]c2c1)[C@@H]1[C@H]2CC[C@H]([C@H]4CCCN[C@H]42)N1CC3,Potency,[16],15.8 µM (active)
same,Potency,[17],7.94 µM (active)
CN[C@]1(C)[C@H]2CC[C@@H](C2)C1(C)C,Potency,[16],inactive
COc1cc2cc3c4cc(OC)c(OC)cc4cc[n+]3c(C)c2cc1OC,Potency,[16],inactive
same,Potency,[18],15.8 µM (active)
same,Potency,[19],inactive
CCN1CCC[C@@H](OC(=O)C(c2ccccc2)c2ccccc2)C1,Potency,[20],inactive
same,outcome,[1],inactive
same,Potency,[4],inactive
CN[C@H]1[C@@H](O)[C@@H](NC)[C@@H]2O[C@@]3(O)C(=O)C[C@@H](C)O[C@H]3O[C@H]2[C@H]1O,Potency,[14],inactive
same,Potency,[2],inactive
same,Potency,[4],inactive
same,Potency,[5],inactive
same,Potency,[6],inactive
same,Potency,[7],inactive
same,Potency,[8],inactive
same,Potency,[9],inactive
same,Potency,[10],inactive
same,Potency,[11],inactive
same,Potency,[12],inactive
same,Potency,[13],inactive
Cn1c(-c2ccc3c(c2)OCO3)cc(=O)c2ccccc21,Potency,[16],5.01 µM (active)
same,Potency,[20],inactive
same,Potency,[17],1.58 µM (active)
CN1CCC2(CC1)CCN(C(=O)c1ccncc1)CC2,Potency,[16],inactive
same,activation,[15],7.12%
CCOC(=O)C1=C(C)NC(C)=C(C(=O)OC)[C@@H]1c1cccc([N+](=O)[O-])c1,Potency,[16],15.8 µM (active)
Nc1ccn([C@@H]2CC[C@H](CO)O2)c(=O)n1,Potency,[16],inactive
CCCCC[C@H](O)/C=C\[C@@H]1[C@H](O)CC(=O)[C@@H]1CCCCCCC(=O)O,outcome,[1],inactive
same,Potency,[14],inactive
same,Potency,[3],inactive
same,Potency,[4],inactive
same,Potency,[5],inactive
same,Potency,[6],inactive
same,Potency,[11],inactive
same,Potency,[12],inactive
same,Potency,[13],inactive
CC(=O)O[C@H]1C[C@@]2(C)[C@H](C[C@@H](O)[C@H]3[C@@]4(C)CC[C@@H](O)[C@@H](C)[C@H]4CC[C@@]32C)C1=C(CCC=C(C)C)C(=O)O,outcome,[1],inactive
same,Potency,[14],inactive
same,Potency,[2],inactive
same,Potency,[3],inactive
same,Potency,[4],inactive
same,Potency,[5],inactive
same,Potency,[6],inactive
same,Potency,[7],inactive
same,Potency,[9],inactive
same,Potency,[10],inactive
same,Potency,[11],inactive
same,Potency,[12],inactive
same,Potency,[13],inactive
CC1=C(C(=O)O)N2C(=O)[C@@H](NC(=O)[C@@H](N)c3ccc(O)cc3)[C@@H]2SC1,outcome,[1],inactive
same,Potency,[14],inactive
same,Potency,[2],inactive
same,Potency,[3],inactive
same,Potency,[4],inactive
same,Potency,[5],inactive
same,Potency,[6],inactive
same,Potency,[7],inactive
same,Potency,[8],inactive
same,Potency,[9],inactive
same,Potency,[10],inactive
same,Potency,[11],inactive
same,Potency,[12],inactive
same,Potency,[13],inactive
O=C(N/N=C\c1ccc([N+](=O)[O-])o1)c1ccc(O)cc1,outcome,[1],inactive
same,Potency,[14],3.46 µM (active)
same,Potency,[2],3.61 µM (active)
same,Potency,[3],5.1 µM (active)
same,Potency,[4],2.51 µM (active)
same,Potency,[5],4.55 µM (active)
same,Potency,[6],2.03 µM (active)
same,Potency,[7],3.22 µM (active)
same,Potency,[8],2.28 µM (active)
same,Potency,[9],1.81 µM (active)
same,Potency,[10],2.82 µM (active)
same,Potency,[11],3.55 µM (active)
same,Potency,[12],2.51 µM (active)
same,Potency,[13],2.24 µM (active)
CC1(C)O[C@H]2C[C@@H]3[C@H]4CCC5=CC(=O)CC[C@@]5(C)[C@]4(F)[C@@H](O)C[C@@]3(C)[C@@]2(C(=O)CCl)O1,Potency,[16],inactive
same,Potency,[14],inactive
same,Potency,[7],5.1 µM (active)
same,Potency,[8],6.42 µM (active)
same,Potency,[9],5.73 µM (active)
same,Potency,[10],3.55 µM (active)
same,Potency,[11],3.16 µM (active)
same,Potency,[13],1.41 µM (active)
C[C@@H]1C[C@H](OC(=O)[C@@H](O)c2ccccc2)CC(C)(C)N1C,Potency,[16],inactive
O=C1O[C@@H]([C@@H](O)CO)[C@@H](O)[C@H]1O,outcome,[1],inactive
same,Potency,[14],inactive
same,Potency,[2],inactive
same,Potency,[3],inactive
same,Potency,[4],inactive
same,Potency,[5],inactive
same,Potency,[6],inactive
same,Potency,[7],inactive
same,Potency,[8],inactive
same,Potency,[9],inactive
same,Potency,[10],inactive
same,Potency,[11],inactive
same,Potency,[12],inactive
